# Measured values taken from the supplement of paper PMC6555819.
# Tested on: THRa homodimer (NR concentration 90 nM)
# Experiment: PBM binding z-score (relative to random genomic background probes); higher = stronger binding; sequences stand for … in GC…GCGATTGACAGCGTAGAATGAAGG
# Method in brief: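 Binding z-scores take random background probes as their reference. They come from custom Agilent 4×180K protein-binding microarrays incubated 1 h with ligand-free nuclear receptor dimers, with antibodies against each partner (one per run) detecting binding. Scanned fluorescence was regression-normalized.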
row,Sequence,PBM binding z-score
1,TCGAGTAGGTTAGGGGCATTGAGAATGGCGTCGA,0.383
2,TCGTATAGGTAAACAGGTGAAAGTCCGTAAGTTA,0.786
3,CTCGAAAGGTCGGATGAGGTGAGTATACGGATAA,1.3
4,CAAACTAGATCAAGGTCAAAGTCGGTTTGTGCCA,2.96
5,CATAGCAGGCCAATCTGGGTCACTCAAGGCTTGA,0.366
6,AGAATGAGGTTATACGAAGATCAGGGAAGAAAGT,0.403
7,GCTGCTAGGTGAACTGATGGTCAGCTAAAGCTCG,-0.574
8,CGACCTAGGTCAGAACAGGACAGTGAAGGATGAT,0.505
9,CGAACTAGGTCATAACAGGACAGTGAAGGATGAT,0.443
10,TCGGGTAGGTTAGTCGGGGCATTCAGCCAACATA,1.21
11,CATACATGGTCAGCTAGGCCAGAGTAGGGACGGC,-0.393
12,TCTATTAGTTGAAGGGCAACCAACGAGTCCGTTT,0.123
13,CAAACTAGGTCACGAAAGGTGAAAGTCGAATGAC,1.92
14,GCAGACAGGTGACACGCAGGTAACTCAGGGTGGC,-0.377
15,AGAATGAGGTTAAGATCAGGTAAACAGAATACAT,1.36
16,CCTACTGGGCCAAAGGTCATTGAATCCAATGCTC,0.752
17,TCGAGTTGGTCAAAGGTCACACACTCGAAATGCG,1.19
18,TCCTATAGGTAATACAGGTGAAAGTCGGCATCTA,0.298
19,GATACAGGGTCAGCTAGAGCCCAGAGTATGGAAA,0.0746
20,TCGAGTAGGTTAGGGGCATTTAGAATGGCGTCGA,0.327

row,Sequence,PBM binding z-score
1,CGAACTAGGTCAAGGGCAGTGAATCTCCGCACGC,0.986
2,TAGCCTAGGTCATGAGGGCCAGTATAGTGTCGGC,0.958
3,CGTCCAAGGTCATAGGAGGGCAGTGAAGACAGAT,2.17
4,GCTCCTAGGTCAGGTTGGTCAGCTAACGGGTACG,1.22
5,ATCTAAAGGTCGACGAGGTGAGTATACACCGTTT,0.836
6,ATATGTAGGTTAGCTGGGGTCATCCAGACTAGGC,3.24
7,CAAACTAAGTCAAAGGTCAAAGTCGAGCCAACCA,0.739
8,AATACAGGGTCATCGTAGGCCAGAGAACGCACAG,1.74
9,TCATATAGGTATATGCTAGGTGAAAGTCCGATCT,0.758
10,ACTTACGGGCCAACGAGGTTATAGCACGCGTATA,0.399
11,TCATATAGGTAAATGCTAGGTGAGAGTCCGATCT,-0.108
12,GCGCCTGGGGCATCAGCAGGTTACCATAACTTAA,-0.0466
13,TTACCAAGGTGAGCTGAGGGCGTTGATCCAACTC,0.287
14,ACTATTAGTTGAGACGAGGGCAACCGATAGGTTG,0.226
15,TTACCAAGGTGAAAGTCGTTGATCCCTCTGTAGA,0.568
16,CTACCAAGGTGCACAAGGTCGTTGATTACTATTC,1.21
17,AGAATGAGGTTATACCTAGATCAGGGAAGAAAGT,0.418
18,CGTCAAAGTTCAACTAAGGTACCGTAAAGCACGC,0.671
19,TCTCGGAGGACACGAAGGCCAGAGCTTTCCAGAG,0.215
